# JMJD2A Tudor – qHTS Assay for Inhibitors of JMJD2A-Tudor Domain; Potency, µM (top dose mostly 114 µM), for inactives: top-dose activity change, negative = inhibition, hits mostly inhibitors; AID 504339, 2011; Lysine-specific demethylase 4A (Homo sapiens), O75164; AlphaScreen JMJD2A-Tudor / H3K4me3 peptide binding; hit rate 4.4% among 390,000; also: potency is read from the fitted curve at half-maximal effect; % is scaled to controls: 0 for no effect and ±100 for the full control effect; nearly all actives have a fitted effect of over 50% in size
# G9a block – qHTS Assay for Inhibitors of Histone Lysine Methyltransferase G9a; Histone-lysine N-methyltransferase EHMT2 (Homo sapiens), Q96KQ7; G9a H3K9 monomethylation, AlphaScreen, 2 h; Potency, µM (doses to about 102 µM), inactives show at the top dose activity, negative = inhibition, hits mostly inhibitors; hit rate 8.8% among 350,000; AID 504332, 2011; also: potency is read from the fitted curve at half-maximal effect; % is scaled to controls: 0 for no effect and ±100 for the full control effect; nearly all actives have a fitted effect of over 75% in size
# Target sequence (Q96KQ7 913-1193 limits assumed): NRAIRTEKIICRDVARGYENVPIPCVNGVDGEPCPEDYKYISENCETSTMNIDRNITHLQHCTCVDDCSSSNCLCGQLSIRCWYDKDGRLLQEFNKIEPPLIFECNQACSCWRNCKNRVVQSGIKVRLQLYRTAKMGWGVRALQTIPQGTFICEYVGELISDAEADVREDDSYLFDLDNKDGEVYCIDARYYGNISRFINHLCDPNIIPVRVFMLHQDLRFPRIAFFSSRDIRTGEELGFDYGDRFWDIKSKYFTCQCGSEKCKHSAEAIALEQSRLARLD
#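 Quantitative HTS format: methyltransferase activity on a biotin-tagged H3K9 peptide is measured by AlphaScreen, using a rabbit anti-monomethyl-H3K9 antibody with streptavidin donor and anti-IgG acceptor beads. Final levels are 20 nM enzyme, 500 nM peptide, 20 uM SAM; 2 h RT.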
# HP1b chromo inh – HTS for Inhibitors of HP1-beta Chromodomain Interactions with Methylated Histone Tails. Chromobox protein homolog 1 (Homo sapiens), P83916. AlphaScreen HP1-beta / biotin-H3K9me3 peptide binding. Potency, µM (titrated, usually from 114 µM), inactives show top-dose activity change, negative = inhibition, usual class: inhibitors. hit rate 0.56% among 390,000. AID 540317, 2011; also: potency is read from the fitted curve at half-maximal effect; nearly all actives have a fitted effect of over 70% in size
# Target sequence (P83916 whole entry, looked up): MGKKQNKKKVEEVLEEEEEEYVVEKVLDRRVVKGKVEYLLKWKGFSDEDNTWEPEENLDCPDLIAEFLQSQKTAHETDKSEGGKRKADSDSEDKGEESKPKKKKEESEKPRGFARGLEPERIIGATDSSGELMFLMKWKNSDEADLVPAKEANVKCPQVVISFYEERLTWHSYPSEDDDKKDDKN
#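 HP1-beta protein (50 nM final) preincubated 30 min at room temperature with biotinylated H3(1-18)K9me3 peptide (50 nM) in PBS pH 7.4, 0.01% Tween-20, then compound added for 30 min. AlphaScreen streptavidin donor/nickel chelate acceptor beads (10 ug/mL final), 30 min dark, luminescence read.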
# BAZ2B block – qHTS Assay for Inhibitors of BAZ2B. Bromodomain adjacent to zinc finger domain protein 2B (Homo sapiens), Q9UIF8. AlphaScreen BAZ2B-H3K14Ac peptide displacement. Potency, µM (titrated, usually from 114 µM), without a hit: at the top dose activity change, negative = inhibition, hits mostly inhibitors. hit rate 4.4% among 360,000. AID 504333, 2011; also: potency is read from the fitted curve at half-maximal effect; % is scaled to controls: 0 for no effect and ±100 for the full control effect; nearly all actives have a fitted effect of over 60% in size
#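 AlphaScreen displacement of biotin-H3(5-23)K14Ac peptide (50 nM final) from BAZ2B (50 nM final) in PBS pH 7.4, 0.01% Tween-20; complex preformed 30 min RT, then compounds (top 110 uM) 30 min RT, beads 20 min dark.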
# Six1-Eya2 blk – qHTS Assay for Inhibitors of the Six1/Eya2 Interaction; activity change, % (concentration not given with the values); hit rate 0.56% among 360,000; Homeobox protein SIX1 (Homo sapiens) + Protein phosphatase EYA2 (Homo sapiens), …; AlphaScreen GST-Six1/His-Eya2 binding, biochemical; stronger effect = lower value; in the data active = activity change below about -65%; inconclusive = mostly about -30% to -63%; also: % is scaled to controls: 0 for no effect and ±100 for the full control effect
#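 Homogeneous AlphaScreen proximity assay pairing GST-Six1 with His-tagged Eya2 (added as 5X mix: 250 nM and 500 nM) in 50 mM Tris pH 8.0, 300 mM NaCl, 1 mM TCEP. Glutathione donor and nickel acceptor beads; 1 h, 37 °C, dark.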
# CtBP-E1A inh – qHTS Assay for Inhibitors of the CtBP/E1A Interaction. CtBP / adenovirus E1A interaction (AlphaScreen). AlphaScreen GST-E1A/His-CtBP binding, 1536-well; stronger effect = lower value. activity change, % (concentration not given with the values). hit rate 0.49% among 340,000; in the data active = activity change below about -65%; inconclusive = mostly about -30% to -63%; also: % is scaled to controls: 0 for no effect and ±100 for the full control effect
#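 GST-E1A and His-tagged CtBP (125 nM each as 5X stock) were preincubated with pin-transferred compound for 2 h at 37 °C in the dark, then glutathione donor and nickel acceptor beads were added for 1 h before AlphaScreen reading.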
# Numbers without * were called inactive; ? = inconclusive; . = not tested or not shown; [ ] = remark or other dose. Sampled rows, rich in hits. Any-hit rate of the full collection: about 10%. Unless noted, calls follow the shape of the dose curve; as a rule, active = well fitted inhibition curve with a large enough effect; inconclusive = small, poorly fitted or top-dose-only effect; inactive = no such curve, though single readings can be large or run the other way.
SMILES,JMJD2A Tudor,G9a block,HP1b chromo inh,BAZ2B block,Six1-Eya2 blk,CtBP-E1A inh
O=C(CSc1nc2ccccc2nc1Cc1ccc(F)cc1)Nc1ccc2c(c1)OCO2,-13%,8%[59 µM],14%[57 µM],-1%,.,.
COc1ccc(-n2c(=O)c(CCc3ccccc3)nc3cnc(OC)nc32)cc1,.,-3%[0.501 µM],.,.,.,.
CCCCC[C@H](O)C/C=C1/C(=O)C=C[C@@H]1C/C=C\CCCC(=O)O,.,-16%[59 µM],.,.,.,.
Cc1nn(-c2ccccc2)c2c1cc1c(=O)n(C)c(=O)nc-1n2-c1ccccc1F,-1%,32µM*,46%,6%,-1,9
C=CCc1ccccc1OCC(O)CN1CCN(c2ccc(OC)cc2)CC1 (stereo not drawn),18µM*,?,?,50µM*,?,-27
CCOc1ccc(CNCCN2CCCC2)cc1,13µM*,2.8µM*,?,56µM*,-8,1
Cc1ccc(S(=O)(=O)NC(C)C(=O)N2CCOCCOCCOCC2)cc1 (stereo not drawn),-5%,71µM*,-16%,12%,-9,7
CN(CCOc1ccc(Cl)c(Cl)c1)Cc1ccccc1,20µM*,.,-23%,?,8,46
Cc1ccc(C)c(OCCC(=O)OCC(=O)Nc2cccnc2Cl)c1,-12%,.,18%,.,4,20
C=CCN1C(=O)/C(=c2\sc3nc(=O)c(Cc4ccccc4Cl)nn3c2=O)c2ccccc21,71µM*,11µM*,?,?,0,4
O=C(c1ccccc1)c1nc2c(n1O)CCCCC2,-13%,56µM*,15%,79µM*,-5,-2
Cc1oc2c(cc(NS(=O)(=O)c3ccc(F)cc3)c3ccccc32)c1C(=O)OCc1ccccc1,-16%,?,-5%,-22%,.,.
COc1cccc(-n2c(SCC(=O)Nc3ccc4c(c3)OCO4)nc3c([nH]c4ccccc43)c2=O)c1,-19%,-4%[59 µM],8%[57 µM],-25%,.,.
C[N+]1(CC(=O)OCCCc2ccccc2)CCCC1,?,10µM*,21%,56µM*,1,1
COc1ccc(N2CCN(C(=O)Oc3ccc([N+](=O)[O-])cc3)CC2)cc1,.,.,.,.,-27,-24
Cc1cccc(Cc2c(C)[nH]c(=O)c(C#N)c2C)c1,-4%,9%,44%,89µM*,-1,7
COc1ccccc1C(=O)NN1C(=O)/C(=C/c2cccn2C)SC1=S,.,.,.,8.9µM*,.,.
COc1ccc(N2CCN(C3CCCN(C(=O)c4cccc(C)n4)C3)CC2)cc1 (stereo not drawn),3%,50µM*,14%,-2%,23,0
O=C(NNC(=O)c1cc(-c2ccc(Cl)cc2)nc2ccccc12)c1csc(N2CCOCC2)n1,-14%,10%,31%,6%,-8,-4
COc1ccc(/C=N/NC(=O)c2cc(-c3ccccc3)nc3ccccc23)c(C(=O)O)c1OC,-1%,3%,41%,-1%,1,2
Cc1cc(C)nc(NCC(O)COc2ccccc2C)n1 (stereo not drawn),-4%,45µM*,26%,0%,1,6
O=C(CN1C(=O)/C(=C2\SC(=S)N(CCS(=O)(=O)O)C2=O)c2ccccc21)Nc1cccc(Br)c1,50µM*,8.9µM*,50µM*,8.9µM*,-22,-12
COc1cccc(C2C(C(=O)c3sc(C)nc3C)=C(O)C(=O)N2CCN2CCOCC2)c1OC (stereo not drawn),-13%,?,22%,?,11,0
Cc1cc(C)cc(N(CC(=O)NCc2ccccc2)C(=O)CCC(=O)Nc2ccccn2)c1,7%,21%,26%,10%,-2,-1
O=C(CCN1C(=O)/C(=C/c2ccccc2)SC1=S)Nc1cccnc1,-1%,-6%,-8%,4%,-6,-7
SMILES,JMJD2A Tudor,G9a block,HP1b chromo inh,BAZ2B block,Six1-Eya2 blk,CtBP-E1A inh
CCOC(=O)c1ccc(NC2c3ccccc3C(=O)N2c2ccccn2)cc1 (stereo not drawn),-18%,50µM*,15%,-1%,5,-15
O=S(=O)(c1ccccc1)c1nc(-c2ccccc2)oc1N1CCCC1,79µM*,5%,6%,-4%,-14,5
CCOC(=O)c1cc(-c2ccccc2)n(CCC(=O)N2CCN(c3ccc(OC)cc3)CC2)c1C,?,?,?,25µM*,?,?
CCOc1ccc(NCc2nc3ccccc3n2CCOc2ccc(C)cc2)cc1,11µM*,14µM*,?,13µM*,.,.
CCSc1nc2c(c(=O)[nH]c(=O)n2C)n1CC(O)COc1ccccc1C (stereo not drawn),-3%,16µM*,-27%,-15%,0,3
CCN1C=C(Cc2cccs2)C2=C(C1)C(c1cccs1)C(C#N)=C(N)O2 (stereo not drawn),?,?,-34%,35µM*,-22,-15
CCc1cccc(C)c1NS(=O)(=O)Cc1ccccc1,-7%,79µM*,15%,-3%,-15,2
Clc1ccc(N2CCN(/N=C/c3ccncc3)CC2)cc1,-18%,-29%,10%,-19%,-8,6
CCc1ccc(OCCSc2nc(-c3cccc(C)c3)nc3cc(=O)[nH]n23)cc1,-9%,35%[59 µM],23%,2%,.,.
CC(C(=O)Nc1ccccc1C(F)(F)F)n1nnc2sc3c(c2c1=O)CCCC3 (stereo not drawn),-20%,14µM*,-3%,-17%,.,.
O=C(Nc1ccc(C(=O)N2CCN(c3ccc(Cl)cc3)CC2)cc1)C1=CSCCO1,?,-1%,23%,-27%,20,21
S=C(Nc1ccc2nc(-c3ccccn3)c(-c3ccccn3)nc2c1)N1CCCCC1,3%,-4%,67%,-18%,17,6
COc1cc(C(c2c(C)[nH][nH]c2=O)c2c(C)[nH][nH]c2=O)cc(Cl)c1O,5%,45µM*,21%,?,-4,.
O=C1SC(c2ccccc2)=N/C1=C/c1ccco1,?,50µM*,-13%,-30%,4,2
COc1cc(/C=N/n2c(COc3ccccc3)n[nH]c2=S)cc(Br)c1O,13µM*,1.3µM*,-19%,-29%,-13,-9
COc1ccccc1NC(=O)CSc1nnc2ccc(-c3cccnc3)nn12,-15%,40µM*,14%,71µM*,-8,-10
